Measurements published in PubChem BioAssay AID720700 (The Scripps Research Institute Molecular Screening Center, 2013).
Hit rate of the full screen: of about 370,000 compounds, about 3,100 (0.84%) were called active. Cut-off read from the data, not from the text of the source: active = inhibition above about 9.5%; inactive = the rest. Many of the other results were omitted from the sample, so actives are more common in it than they were.

The compounds below were run against 1-phosphatidylinositol 4,5-bisphosphate phosphodiesterase gamma-1 (Homo sapiens) (UniProt P19174) (assay: PLC-gamma1 enzyme inhibitors, primary screen, biochemical, fluorescence, purified enzyme (AID 720700)). Details: purified PLC-gamma1, fluorogenic substrate, at 12.2 µM, hits give high values.
1-phosphatidylinositol 4,5-bisphosphate phosphodiesterase gamma-1 (Homo sapiens), sequence (P19174 whole entry, looked up): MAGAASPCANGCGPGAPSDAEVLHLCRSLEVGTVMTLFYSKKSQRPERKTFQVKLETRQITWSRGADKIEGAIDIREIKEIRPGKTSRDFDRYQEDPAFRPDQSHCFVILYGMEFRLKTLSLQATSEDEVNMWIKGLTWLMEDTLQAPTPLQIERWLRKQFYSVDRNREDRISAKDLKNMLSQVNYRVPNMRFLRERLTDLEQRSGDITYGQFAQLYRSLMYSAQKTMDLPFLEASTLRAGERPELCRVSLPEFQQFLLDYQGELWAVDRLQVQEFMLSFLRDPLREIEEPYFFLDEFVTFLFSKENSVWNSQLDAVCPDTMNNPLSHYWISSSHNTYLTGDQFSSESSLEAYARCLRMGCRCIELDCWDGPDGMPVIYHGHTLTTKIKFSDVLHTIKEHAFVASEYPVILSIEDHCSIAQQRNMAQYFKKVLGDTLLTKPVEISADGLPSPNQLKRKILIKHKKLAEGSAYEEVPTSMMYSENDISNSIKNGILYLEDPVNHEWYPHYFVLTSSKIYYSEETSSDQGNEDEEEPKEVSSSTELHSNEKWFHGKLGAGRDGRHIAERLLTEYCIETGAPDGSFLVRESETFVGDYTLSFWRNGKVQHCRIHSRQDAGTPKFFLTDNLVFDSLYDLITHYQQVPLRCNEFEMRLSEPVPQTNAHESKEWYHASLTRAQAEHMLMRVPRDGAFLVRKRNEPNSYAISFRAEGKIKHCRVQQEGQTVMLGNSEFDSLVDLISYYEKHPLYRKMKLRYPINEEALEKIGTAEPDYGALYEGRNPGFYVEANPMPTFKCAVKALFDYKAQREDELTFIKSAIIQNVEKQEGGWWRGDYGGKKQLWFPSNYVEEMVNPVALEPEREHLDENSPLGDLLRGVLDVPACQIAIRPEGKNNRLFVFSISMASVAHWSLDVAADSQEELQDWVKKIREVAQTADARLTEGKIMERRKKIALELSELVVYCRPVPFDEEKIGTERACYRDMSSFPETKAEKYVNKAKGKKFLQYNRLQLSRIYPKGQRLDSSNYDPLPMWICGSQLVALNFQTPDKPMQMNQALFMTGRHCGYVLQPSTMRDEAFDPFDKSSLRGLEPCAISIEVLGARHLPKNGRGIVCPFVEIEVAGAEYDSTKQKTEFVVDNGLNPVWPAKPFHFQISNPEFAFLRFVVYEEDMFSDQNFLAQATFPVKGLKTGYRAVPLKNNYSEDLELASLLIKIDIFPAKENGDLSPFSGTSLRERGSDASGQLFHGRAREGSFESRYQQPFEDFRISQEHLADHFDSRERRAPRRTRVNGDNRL

inhibition, inactive:
Cc1ccccc1NC(=O)COC(=O)c1ccc(Sc2ncn[nH]2)c([N+](=O)[O-])c1 -0.83%, Cc1ccc(-n2c(SCC(=O)Nc3ccc(S(=O)(=O)Nc4nccs4)cc3)nnc2-c2cccnc2)cc1 6.23%, COC(=O)[C@]1(S(=O)(=O)c2ccccc2)C[C@@H]2ON=C(c3ccc(OC)cc3)[C@@H]2C1 -2.22%, CC1CCN(c2ccc(C(=O)O)cc2NS(=O)(=O)c2ccc(Br)s2)CC1 2.88%, CC(CCN1CCC(C(O)(c2ccccc2)c2ccccc2)CC1)Oc1ccc(Cl)cc1 (stereo unspecified) 3.75%, C=CCNC(=O)C12CC3CC(C1)CC(C(=O)NCC=C)(C3)C2 -0.37%, CS(=O)(=O)Nc1cccc(C2=NN(C(=O)c3cccc(F)c3)C(c3cccs3)C2)c1 (stereo unspecified) -0.97%, O=C(CSc1nnc(-c2ccncc2)n1-c1ccc(Cl)cc1)Nc1ccc(C(=O)O)cc1 -0.57%, CCOC(=O)N1CCC(NC(=O)Cc2cn(C)c3ccccc23)CC1 2.53%, Cc1cc(=O)[nH]c(SCC(=O)Nc2ccc(Cl)cc2C)n1 3.72%, CCOC(=O)c1csc(NC(=O)C2CCCN(S(=O)(=O)c3ccc(Cl)s3)C2)n1 (stereo unspecified) 6.52%, Cc1c(C(C)c2ccccc2O)[nH]c2ccccc12 (stereo unspecified) -4.04%, Fc1ccc2nc(COCc3nc4ccc(F)cc4[nH]3)[nH]c2c1 -0.44%, Cc1cc(C)n2ncc(C(=O)Nc3ccc4c(c3)OCCO4)c2n1 -0.99%, O=C(OCC(=O)N1CCN(c2ccccc2)CC1)c1ccc([N+](=O)[O-])s1 -1.31%, CN(C)/C=C/c1c(C#N)c(=O)ncn1Cc1ccccc1 2.62%, O=c1c2ccccc2c(-c2ccc(Br)cc2)nn1Cc1ccccc1 -0.25%, COc1ccc(CCNC2=CC(=O)CC(C)(C)C2)cc1 1.19%, CC(C)N1CCCCC(NC(=O)c2ccc3ccccc3c2)C1=O (stereo unspecified) -1.22%, CC(=O)N1CCCN(C2=Nc3ccccc3Sc3ccccc32)CC1 0.02%, COc1ccc(CNC(=O)COC(=O)CCS(=O)(=O)c2ccc(C)cc2)cc1OC 0.41%, COc1ccc(C(=O)CC(=O)c2ccc(C)cc2)c(O)c1 -16%, C[C@@H](NC(=O)c1ccccc1OCC(=O)Nc1ccc(I)cc1)C(=O)N(C)Cc1ccccc1 -0.29%, CN(C)/C=C(/C(=O)c1ccccc1Cl)S(C)(=O)=O -0.96%, O=C(CSc1nc2sc3c(c2c(=O)n1-c1ccccc1)CCCC3)NN=Cc1ccc(OCc2ccccc2)cc1 -0.49%, Cc1cccc(NS(=O)(=O)c2ccc(C)c(C(=O)NCC(c3ccccc3)N(C)C)c2)c1 (stereo unspecified) 2.63%, O=C(Nc1cc(Cl)cc(Cl)c1)OCCN1CCCC12CCC(c1ccccc1)CC2 (stereo unspecified) -0.68%, O=C(/C=C/c1c(Cl)cccc1Cl)NCc1ccccc1 3.49%, O=C(CSc1nnc(-c2ccccc2)n1Cc1ccco1)Nc1ccccc1-c1ccccc1 8.54%, C[C@@H]1COc2cccc(N3CCCC3)c2S(=O)(=O)N1C -3.06%, CC[C@@H](CCC(=O)N(c1ccccc1)c1ccccc1)C1CC1 -1.13%, CN(C(=O)CSc1nnc(N)s1)c1c(N)n(Cc2ccccc2)c(=O)[nH]c1=O -0.92%, COc1ccc(C(=O)CSc2nnc(-c3cnccn3)n2-c2ccc(C)cc2)cc1 -2.8%, O=C(Cn1cc(/C=N/NC(=O)c2cccc(C(F)(F)F)c2)c2ccccc21)Nc1ccc(F)cc1 -0.8%, CCC(=O)c1c(CC)c2n3c1=CC[C@H]3CC(Br)C=2 (stereo partly specified) -6.13%, COc1ccc(C(=O)OCCN(C)C2CN(Cc3cn(Cc4cccc(C)c4)nn3)S(=O)(=O)C2)cc1OC (stereo unspecified) 3.3%, COc1ccc(C2(c3ccc(OC)cc3)NC(=O)N(CC(=O)Nc3cc(C)on3)C2=O)cc1 0.49%, CC(=O)OC12CCCN(C1)/C(=C/c1ccncc1)C2 (stereo unspecified) -7.4%, Cc1nc(COc2cccc(Cl)c2)sc1C(=O)/C=C/N(C)C -0.19%, CCn1c(SCC(=O)N2CCCC2=O)nc2ccccc21 3.16%, COC(=O)C12C=C3CC(c4ccccc4)=C3C(=O)N1Cc1[nH]c3ccccc3c1C2 (stereo unspecified) -9.2%, COc1ccccc1C(=O)N/C(=C/c1ccc2c(c1)OCO2)C(=O)Nc1cccc(C(=O)O)c1 -3.19%, Cc1ccc(S(=O)(=O)NC(=O)COc2ccccc2C)cc1 -1.05%, C=CCn1c(SCC(N)=O)nnc1-c1ccccc1OC 1.51%, CC(C)(C)NC(=O)C(c1cccnc1)N(C(=O)c1cnco1)c1ccc(C(C)(C)C)cc1 (stereo unspecified) 0.93%, Cc1cc(=O)[nH]c(SCC(=O)Nc2ccc(F)cc2F)n1 0.36%, C(=C\c1ccccc1)/CSc1nnc(-c2cccnc2)n1Cc1ccco1 -1.89%, COc1ccc(C2C(C(C)=O)=C(O)C(=O)N2CCc2c[nH]c3ccccc23)cc1 (stereo unspecified) 0.47%, COc1ccc(NC(=O)CC2C(=O)NC3CCCCC3N2C(=O)c2ccc(F)cc2)cc1 (stereo unspecified) 0.91%, Nn1c(SCC(=O)Nc2cccc3ccccc23)nnc1-c1cc(-c2ccc(F)cc2)n[nH]1 -1.09%, COC(=O)[C@H](C(C)C)N1CCc2nnn(Cc3ccc(C)cc3)c2-c2ccccc2S1(=O)=O 0.55%, O=C(CN1CCC(NC(=O)NCc2ccccc2)CC1)Nc1ccc2c(c1)OCCO2 -0.43%, O=C(CSc1ncn[nH]1)Nc1nsc(-c2ccccc2)n1 -3.65%, O=C(NCC12CC3CC(C1)CC(CNC(=O)N1CCCC1)(C3)C2)N1CCCC1 -0.47%, COc1ccc(C2Nc3ccccc3C(=O)N2Cc2cccs2)cc1COc1c(C)cccc1C (stereo unspecified) -106%, O=S(=O)(NCCCN1CCOCC1)c1ccc(F)c(Cl)c1 -0.87%, C=CS(=O)(=O)N(Cc1nnn(Cc2ccccc2)c1Br)[C@H](C(=O)OC)C(C)C 2.5%, CC(C)CNc1cccc2c1S(=O)(=O)N(Cc1cn(Cc3ccccc3C(F)(F)F)nn1)Cc1ccccc1O2 -4.63%, CN(C)S(=O)(=O)c1cccc(NC(=O)COC(=O)c2cc(=O)[nH]c(=O)[nH]2)c1 5.81%, CC(c1c[nH]c2ccccc12)c1c(-c2ccccc2)n(C)c2ccccc12 (stereo unspecified) -4.35%, O=C1NC2(CCCCCC2)C(=O)N1CCS(=O)(=O)Oc1ccccc1 1.93%, COc1cccc(N2CCN(CC(=O)N(C)Cc3ccc(F)cc3)CC2)c1 0.54%, O=C(Nc1ccc(C(F)(F)F)cc1)c1cccc(-n2cnnn2)c1 -2.72%, Clc1ccc(-n2c(COc3ccccc3)nnc2SCc2nc3ccccc3[nH]2)cc1 -0.91%, O=C1c2ccccc2S(=O)(=O)N1Cc1c(F)cccc1Cl -1.51%, CC(C)(C)OC(=O)NCc1cc(F)ccc1/C=C/S(=O)(=O)NCCc1ccccc1 2.46%, CCOC(=O)C1CCN(C(=O)C(C)(C)NC(=O)Nc2ccccc2Cl)CC1 0.94%, CC(=O)c1cccc(OCC(=O)OCC(=O)Nc2cc(S(=O)(=O)N3CCCCC3)ccc2C)c1 1.9%, CCCC[C@H]1C2CC(OC(=O)NCc3ccccc3)C(C2)[C@H]2CCCCN21 (stereo partly specified) -1.64%

inhibition, active:
O=C1/C(=C\c2ccsc2)NC(=S)N1c1ccccc1 9.99%, O=C(NCc1ccc(F)cc1F)[C@@H]1CCCN1C(=O)[C@@H]1CCCN1C(=O)c1cccc(Cl)c1 11%, Cc1cccc(NC(=O)c2ccc3c(=O)n(CC4CCCO4)c(=S)[nH]c3c2)c1 (stereo unspecified) 10.2%, Nc1nc(NCC(=O)O)nc(N2CCCCCC2)c1[N+](=O)[O-] 9.71%, O=C(Nc1ccccc1Cl)/C(Cl)=C(\Cl)S(=O)c1ccccc1 (stereo unspecified) 12.4%, CN(CC(=O)Nc1ccccc1Cl)C(=O)COc1cccc2c1OC(C)(C)C2 11.8%, Cc1ccc(-c2cn(S(=O)(=O)c3cccc([N+](=O)[O-])c3)nc2N)cc1 11.4%, COc1ccccc1C(=O)Nc1cccc(C(=O)N2CCOCC2)c1 12.6%, CCC(C)(C)c1ccc(Oc2ccc(NC(=O)COC(=O)C3=COCCO3)cc2)cc1 10.1%, O=C(CSc1ccccc1)Nc1cccc(S(=O)(=O)N2CCOCC2)c1 11.5%, COC(=O)C[C@@H]1CC[C@@H]2[C@H](COc3ccc(NC(=O)c4cccc(F)c4)cc3C(=O)N2C)O1 12.8%, COC(=O)N(C)C[C@@H]1OCc2cnnn2CCCC(=O)N([C@@H](C)CO)C[C@@H]1C 14.2%, O=S1(=O)c2ccc(Br)cc2OC[C@H](Cc2ccccc2)N1Cc1cn(Cc2ccccc2)nn1 10.2%, CCOc1cccc(-c2nnc3sc(COc4ccc(OC)cc4)nn23)c1 10.2%, COc1ccc(NC(=O)c2ccc(OC)cc2)cc1 11%, CCCCc1nc2ccccc2c(NC(=O)CN2CCN(C)CC2)c1CCC 31.4%, Cc1ccccc1C(=O)Nc1ccccc1Sc1ccccc1 10.7%
